# Compound activity from PubChem.
# Tb PGK inh: blocks T. brucei phosphoglycerate kinase. Potency, µM (series often up to 57.5 µM), without a hit: at the highest dose activity change, negative = inhibition, actives largely listed as inhibitors. AID 602233. PGK/GAPDH coupled, Kinase-Glo luminescence, 60 min. 0.043% of 380,000 active. P07378; note: nearly all actives have a fitted effect of over 60% in size
#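 Luminescent ATP detection (Kinase-Glo Plus) follows a 60-minute room-temperature incubation, with wells lacking PGK as controls. Buffer: 100 mM TEA (pH 7.6), 5 mM MgCl2, 0.01% Tween-20. Coupling enzyme GAPDH (100 nM final) supplies unstable 1,3-BPG in-well.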
# Apoferritin bind: binds horse apoferritin like a general anesthetic. P02791. apoferritin/1-aminoanthracene competitive binding, fluorescence. Potency, µM (series often up to 77.5 µM), for inactives: at the highest dose activity change, negative = displacement, actives largely listed as inhibitors. 0.074% of 350,000 active; note: nearly all actives have a fitted effect of over 20% in size
#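 In PBS, apoferritin at 10 uM is loaded with 1-AMA from a 50% saturated solution. After 10 min of compound exposure at ambient temperature, reduced 535 nm fluorescence indicates probe displacement.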
# Pin1 inhibitor: human Pin1 inhibition. AID 504891. 0.009% of 390,000 active. Q13526. Pin1 FP peptide displacement, HiFluor488, 10 min. Potency, µM (top dose mostly 115 µM), without a hit: at the highest dose activity, negative = inhibition, hits mostly inhibitors; active = well fitted inhibition curve with a large enough effect in the polarisation, with a control signal flat, not every such curve was filed as active; inconclusive = small, poorly fitted or top-dose-only effect, or effect the other way, or a change in a side signal; inactive = no such curve, though single readings can be large or run the other way; the % refers to the polarisation
# BCR signal inh: inhibitors of chronic active B-cell receptor signaling; AID 493014; 0.05% of 340,000 active; ABC-DLBCL IkBa-CBG/CBR reporter, luminescence ratio, 4 h; Potency, µM (titrated, usually from 46.1 µM), for inactives: at the top dose activity change, negative = inhibition, actives largely listed as inhibitors; active = well fitted inhibition curve with a large enough effect in the signal ratio, with a control signal flat, not every such curve was filed as active; inconclusive = small, poorly fitted or top-dose-only effect, or effect the other way, or a change in a side signal; the % refers to the signal ratio;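 note: plate controls were basal doxycycline-induced cells for no effect and cells given 10 µM MG132 for full effect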
#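 Cell line TMD8 (human ABC DLBCL), stably expressing tet-inducible CBG68-IkBa fusion and CBR; IMDM/0.5% FBS; cpd up to 46 uM; dox induction, 4 h, 37C/5% CO2; dual luminescence; green/red ratio; MG132 control.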
# FEN1 inh: inhibitors of human flap endonuclease 1; AID 588795; P39748; Recombinant FEN1 flap cleavage, fluorescence, 15 min; 0.35% of 390,000 active; Potency, µM (titrated, usually from 114 µM), without a hit: top-dose activity change, negative = inhibition, usual class: inhibitors; note: nearly all actives have a fitted effect of over 65% in size
#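 Reaction started by adding substrate (50 nM final) to 10 nM enzyme after 15 min room-temperature compound preincubation. Reads at 0 and 15 min, with data normalized and fitted to a four-parameter Hill equation.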
# B2AR arrestin: agonists driving beta-arrestin recruitment to human beta2-adrenergic receptor. beta-arrestin recruitment to beta2AR, cell-based reporter. P07550. Potency, µM (highest dose often 46.1 µM), inactives show top-dose activation, usual class: activators. AID 492947. 0.02% of 330,000 active;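 note: 0% = DMSO controls and full agonism = EC100 isoproterenol or metaproterenol; nearly all actives have a fitted effect of over 65% in size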
# Target sequence (P07550 whole entry, looked up): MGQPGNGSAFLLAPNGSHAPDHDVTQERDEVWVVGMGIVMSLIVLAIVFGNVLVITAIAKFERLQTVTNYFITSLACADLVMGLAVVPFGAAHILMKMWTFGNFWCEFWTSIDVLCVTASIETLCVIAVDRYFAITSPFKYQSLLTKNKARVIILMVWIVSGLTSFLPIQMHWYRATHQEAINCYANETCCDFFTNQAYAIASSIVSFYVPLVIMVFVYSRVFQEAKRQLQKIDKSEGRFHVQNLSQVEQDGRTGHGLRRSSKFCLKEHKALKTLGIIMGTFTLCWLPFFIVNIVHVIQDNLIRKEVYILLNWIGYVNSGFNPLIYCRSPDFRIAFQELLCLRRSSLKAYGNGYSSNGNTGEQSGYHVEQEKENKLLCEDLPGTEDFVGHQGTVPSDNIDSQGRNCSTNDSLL
# Numbers without * were called inactive; i = inactive; ? = inconclusive; . = no result shown. Most compounds without a hit are left out; they make up all but 0.45% or so of the library. Unless noted, calls come from the whole dose curve; as a rule, active = well fitted curve in the direction sought with a large enough effect; inconclusive = small, poorly fitted or top-dose-only effect, or another doubt; inactive = no such curve, though single readings can be large; an effect the other way counts as inactive or inconclusive. Unless noted, % is set by controls: 0 for no effect and ±100 for the full control effect; potency is the fitted concentration of half-maximal effect.
SMILES,Tb PGK inh,Apoferritin bind,Pin1 inhibitor,BCR signal inh,FEN1 inh,B2AR arrestin
Oc1ccc(COC2CCCC2)c2cccnc12,.,.,.,7.3µM*,.,7%
O=c1oc2c(O)c(O)cc3c(=O)oc4c(O)c(O)cc1c4c23,0.89µM*,4%,?,-8%,1.6µM*,-1%
Cc1cc(-c2ccccc2)n(-c2cc(N/N=C/c3ccccc3O)ncn2)n1,3%,-11%,2%,15µM*,-2%,-1%
Cc1cc(NC(=O)Cn2nnc3sc4c(c3c2=O)CCC(C(C)(C)C)C4)no1 (stereo not given),-4%,13µM*,34%,?,-21%,0%
COc1ccccc1/C=N/Nc1cc(C)nc2ccc(C)cc12,9%,-19%,24%,-9%,5%,0%
c1cncc(-c2ccc3ncnc(NCc4ccc5c(c4)OCO5)c3c2)c1,-6%,.,-7%,?,-11%,0%
O=C1N=c2ccc(Br)cc2=C1c1sc(=S)n(NS(=O)(=O)c2ccccc2)c1O,-8%,-17%,-19%,15%,79µM*,0%
Oc1ccc(CNc2ccc(F)cc2Cl)c2cccnc12,.,.,-3%,.,.,.
Cc1ccc(S(=O)(=O)Nc2ccc(O)c3cccnc23)cc1,-5%,-2%,4%,?,8%,-1%
Nc1ccc(C(=O)NC23CC4CC(CC(C4)C2)C3)cc1,-9%,?,-2%,-2%,2%,0%
COCCCCOc1cc2nc(N3CCCN(C)CC3)nc(NC3CCN(C)CC3)c2cc1OC,.,.,.,.,45µM*,.
COc1cc2c(NC3CCN(C)CC3)nc(N3CCCN(C)CC3)nc2cc1OCCCN1CCCC1,.,.,.,.,10µM*,.
COc1cc(OC)cc(C(=O)O/N=C(\N)c2ccccn2)c1,-2%,4%,-8%,?,-5%,8%
CCN(CC)C(=S)SSC(=S)N(CC)CC,0%,?,-8%,?,?,0.65µM*
CC(C)C(C(=O)O)N1C(=O)/C(=C/C=C/c2ccco2)SC1=S (stereo not given),8.9µM*,-24%,?,?,18µM*,-1%
COc1cc2c(NC3CCN(C)CC3)nc(N3CCCCC3)nc2cc1OCCOCCN1CCCC1,.,.,.,.,20µM*,.
COc1ccc(C2=Nn3c(nnc3-c3ccccc3OC)SC2)cc1OC1CCOC1 (stereo not given),i,.,3%,8.2µM*,8%,4%
Cc1cc(S(=O)(=O)NCCc2ccccc2)c(C)s1,-1%,8.9µM*,-1%,3%,-16%,0%
O=C1C(=O)C(c2cc(O)c(O)c(O)c2)Oc2cc(O)cc(O)c21 (stereo not given),.,.,?,.,1.4µM*,.
O=C1CC(c2ccccc2)CC2=C1C1(CCCCC1)N=C(Nc1nc3ccccc3o1)N2 (stereo not given),.,.,-4%,.,.,.
CC1CCc2c(sc3nn[nH]c(=O)c23)C1 (stereo not given),-8%,25µM*,-1%,4%,-17%,-1%
NC(=S)n1[nH]c(-c2ccc([N+](=O)[O-])cc2)c(N=Nc2ccc(O)cc2)c1=O,-7%,-16%,?,-6%,-19%,-3%
COc1ccc(O)c(/C=c2/sc3nc4cc(C)c(C)cc4n3c2=O)c1,-6%,?,9%,?,-17%,3%
O=S(=O)(c1ccc2c(c1)OCCO2)N1CCN(S(=O)(=O)c2cc(F)c(Br)cc2F)CC1,.,.,0%,.,.,.
COc1cc2c(NC3CCN(C)CC3)nc(N3CCCN(C)CC3)nc2cc1OCCCN1CCOCC1,.,.,.,.,22µM*,.
COc1ccc(/C=C2\SC(=N)N(c3nccs3)C2=O)cc1OC,-3%,-24%,?,?,79µM*,0%
Cc1cc(C)n2ncc(C(=O)NC(C)C)c2n1,.,.,-2%,.,.,.
CC1(OC(=O)c2ccco2)C(=O)C=C2C=C(C3CC3)OC=C2C1=O (stereo not given),-8%,.,?,.,?,.
COc1ccccc1NC(=O)Nc1cnccn1,-4%,-2%,2%,0%,0%,0%
O=P(O)(O)O[C@@H]1[C@H](O)[C@H](O)[C@@H](OP(=O)(O)O)[C@H](OP(=O)(O)O)[C@H]1O,.,3%,.,.,.,.
